Measured values reported in PubChem BioAssay (NCATS).
Records with an inconclusive call do not appear. Entries that show only a call come without a potency. Active and inactive are the calls of the source. Calls follow the shape of the dose curve; as a rule, active = well fitted inhibition curve with a large enough effect; inconclusive = small, poorly fitted or top-dose-only effect; inactive = flat fitted curve, though single readings scatter.

tested on: Zika virus NS2B-NS3 protease; test: Primary screen GU AMC qHTS for Zika virus inhibitors (AID 1347154); conditions: Zika NS2B-NS3 unlinked protease, AMC fluorogenic substrate; series mostly up to 54.1 µM; also: nearly all actives have a fitted effect of over 70% in size
How it was run: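 Unlinked Zika NS2B hydrophilic domain–NS3 protease complex at 25 nM in 10 mM Tris-HCl pH 8.0, 0.01% Tween 20, with an AMC peptide substrate. Fluorescence change (340/450 nm) over 15 min at room temperature, normalized to controls, fitted to 4-parameter Hill.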
Potency is read from the fitted curve at half-maximal effect.

SMILES	Potency
CC(C)OC(=O)C1=CN(C(=O)c2ccc(F)c(F)c2)CC(C)(C)c2c1[nH]c1ccccc21	inactive
N#CC[C@H](C1CCCC1)n1cc(-c2ncnc3[nH]ccc23)cn1	24.1 µM (active)
CCCn1c(=O)c2[nH]c(C34CC5CC3C[C@@H](C5)C4)nc2n(CCC)c1=O	inactive
COc1ccccc1[C@H](c1cccc2ccccc12)[C@@](C)(C#N)C(=O)N1CCC(c2cccc(C(F)(F)F)c2)CC1	inactive
O=c1ncn2nc(Sc3ccc(F)cc3F)ccc2c1-c1c(Cl)cccc1Cl	inactive
CCCCCCCc1ccc(CCc2cccc(O)c2C(=O)O)cc1	8.57 µM (active)
CC1(C)CNc2cc(NC(=O)c3cccnc3NCc3ccncc3)ccc21	inactive
CC[C@@H](C)[C@H](NC(=O)[C@H](CC1CCCCC1)NC(=O)c1ccno1)C(=O)N1CCC2(CCc3ccccc32)CC1	inactive
O=C1[C@H](Cc2ccc(O)cc2)N2C(=O)CCN(C(=O)NCc3ccccc3)[C@H]2CN1Cc1cccc2ccccc12	inactive
CCN(c1ccccc1)c1cc(NC)[n+](C)c(C)n1	inactive
O=c1[nH]c(-c2ccc(C(F)(F)F)cc2)nc2c1CSCC2	inactive
c1ccc(-c2nn3c(c2-c2ccnc4cc(OCCN5CCOCC5)ccc24)CCC3)nc1	inactive
CCOc1ccc(Cc2cc([C@@H]3O[C@H](CO)[C@@H](O)[C@H](O)[C@@H]3O)ccc2Cl)cc1	inactive
N#Cc1ccc(C(c2ccc(C#N)cc2)n2cncn2)cc1	inactive
CCc1cc(Nc2nccc(-c3c(-c4ccc(OC)c(C(=O)Nc5c(F)cccc5F)c4)nc4ccccn34)n2)c(OC)cc1N1CCC(N2CCN(S(C)(=O)=O)CC2)CC1	inactive
Clc1ccc(Nc2nnc(Cc3ccncc3)c3ccccc23)cc1	inactive
Fc1ccc(Cl)cc1-c1nc(Nc2ccncc2)c2nccnc2n1	inactive
OCCC#Cc1nc(-c2ccc(F)cc2)c(-c2ccncc2)n1CCCc1ccccc1	inactive

SMILES	Potency
CCn1c(-c2nonc2N)nc2c(C#CC(C)(C)O)ncc(OC[C@H]3CCCNC3)c21	inactive
CN(C)C(=O)c1ccc(S(=O)(=O)c2ccc(NC(=O)[C@@](C)(O)C(F)(F)F)c(Cl)c2)cc1	inactive
Cc1cc(Nc2nc(N[C@@H](C)c3ncc(F)cn3)ncc2Cl)n[nH]1	inactive
OCCn1cc(-c2cnc3nnn(Cc4ccc5ncccc5c4)c3n2)cn1	inactive
Cc1c(CCOc2ccc(C(=O)O)cc2)c2cc(Cl)ccc2n1C(c1ccccc1)c1ccccc1	inactive
COc1ccc(CC2=NN3C([C@@H](CCc4ccccc4)[C@@H](C)O)=NC(C)C3C(=O)N2)cc1OC (stereo not given in full)	inactive
COc1ccc(C2=N[C@H](c3ccc(Cl)cc3)[C@H](c3ccc(Cl)cc3)N2C(=O)N2CCNC(=O)C2)c(OC(C)C)c1	inactive
CCOC(=O)C1=C[C@@]2(CC)CCCN3CCc4c(n1c1ccccc41)[C@H]32	inactive
O=C(Nc1cccnc1)N1CCC(Cc2cccc(Oc3ccc(C(F)(F)F)cn3)c2)CC1	inactive
Nc1cccc(S(=O)(=O)N2CCCN(S(=O)(=O)c3ccc4c(c3)OCCO4)CC2)c1	inactive
Cc1csc(NC(=O)c2sc3nc4c(c(C(F)(F)F)c3c2N)CCC4)n1	inactive
COc1ccc2nc(S(=O)Cc3ncc(C)c(OC)c3C)[nH]c2c1 (stereo not given)	inactive
COc1cc(F)c(F)c(Nc2ccc(I)cc2F)c1NS(=O)(=O)C1(C[C@H](O)CO)CC1	inactive
COc1nc(-c2ccc3c(c2)OCO3)n(-c2ccc(NC(=O)CSc3ccccc3)cc2)n1	inactive
CC(C)(N)C(=O)N[C@H](COCc1ccccc1)C(=O)N1CCC2(CC1)CN(S(C)(=O)=O)c1ccccc12	inactive
Nc1nccc(-c2ccc3noc(-c4ccc(Cl)cc4)c3c2)n1	inactive
Cc1cc2c(F)c(Oc3ncnn4cc(OC[C@@H](C)O)c(C)c34)ccc2[nH]1	inactive
